Laboratory results: ChEMBL document CHEMBL1157539, “Thousands of chemical starting points for antimalarial lead identification” (Nature, 2010)

Legend:
Type in all cases: functional
Plasmodium falciparum [1] = test: GSK_TCMDC: Inhibition of Plasmodium falciparum 3D7 in whole red blood cells, using parasite LDH activity as an index of growth. Test compounds present at 2uM
Plasmodium falciparum [2] = test: GSK_TCMDC: Inhibition of Plasmodium falciparum Dd2 in whole red blood cells, using parasite LDH activity as an index of growth. Test compounds present at 2uM
HepG2 = test: GSK_TCMDC: Percent inhibition of human HepG2 cell line. Test compounds present at 10uM.

SMILES | Inhibition (Plasmodium falciparum [1]) | Inhibition (Plasmodium falciparum [2]) | Inhibition (HepG2)
c1ccc2[nH]c(CN(Cc3nc4ccccc4[nH]3)Cc3nc4ccccc4[nH]3)nc2c1 | 81% | 86% | 39%
CC(C)CCOc1ccc(NC(=O)c2cccs2)cc1 | 95% | 95% | 11%
CN1CCN(c2ccnc3cc4c(cc23)N(Cc2ccccc2)CC4)CC1 | 94% | 27% | 0%
NC(=O)c1ccccc1Nc1nc(Nc2cc[nH]n2)ncc1Cl | 96% | 93% | 67%
COc1cc(OC)cc(-c2nn(-c3ccc([N+](=O)[O-])cc3Cl)c(=S)n2Cc2ccco2)c1 | 100% | 100% | 15%
C=Cc1cc(NC(=O)N2CCc3cc(OC)c(C(F)(F)F)cc32)cc(-c2cccnc2)c1 | 92% | 20% | 7%
CCOc1ccc2c(=NN=Cc3cc(OC)c(OC)c(OC)c3)cc(C)[nH]c2c1 | 100% | 99% | 18%
CCCC(C)c1cnc2nc(N)nc(N)c2c1C (stereo not drawn) | 95% | 1% | 67%
COc1cc2nc(-c3ccccc3)nc(N3CCN(CC(=O)N4CCCC4)CC3)c2cc1OC | 84% | 70% | 7%
O=C(Nc1cccc(-c2ccc(-c3nc4cc(C(F)(F)F)ccc4[nH]3)s2)c1)c1cccnc1 | 100% | 99% | 74%
CN(CCCc1c[nH]c2ccccc12)CC1CCN(C(=O)/C=C/c2ccc(Cl)c(Cl)c2)CC1 | 99% | 25% | 37%
Cc1ccc(-c2nc3cc(C(=O)NC4CCC(N5CCCc6ccc(C#N)cc6C5)CC4)ccc3[nH]2)cc1 (stereo not drawn) | 100% | 49% | 23%
Br.CCC(C)Oc1ccc(CCCON2C(N)=NC(N)=NC2(C)C)cc1 (stereo not drawn) | 92% | 95% | 65%
CCOc1ccc(-c2cc3nc(C4CCNCC4)c(C(=O)Nc4ccc(C)cc4Cl)cn3n2)cc1.Cl | 95% | 22% | 63%
Cc1ccc(S(=O)(=O)NC2CCN(CCNC(=O)Nc3cc(C)nc4ccccc34)C2)cc1 (stereo not drawn) | 97% | 42% | 0%
Cc1cc(N[C@@H](Cc2ccccc2)C(=O)Nc2ccccc2)nc(NCCc2cccs2)n1.O=C(O)C(F)(F)F | 100% | 72% | 0%
O=c1cc(NCCCNCc2cccc(OC(F)(F)C(F)F)c2)[nH]c2ccccc12 | 81% | 7% | 6%
O=S(=O)(Nc1cccc(CCN2CCC(N3CCCCC3)CC2)c1)c1ccc2c(c1)OCCO2 | 91% | 5% | 8%
CN1CCN(c2ccnc3ccc(NC(=O)Nc4cccc(C#N)c4)cc23)CC1 | 99% | 96% | 11%
CN(C)Cc1c(O)ccc2[nH]c(-c3cccc(F)c3)nc12 | 99% | 71% | 9%
CCOc1cc(CC)ccc1C1CCN(CCN2CCC(CNC(=O)c3ccc(-c4ccc(C#N)cc4)cc3)CC2)CC1 | 89% | 100% | 53%
